# Rows were chosen to be rich in hits. Some 7.7% of all compounds tested hit in one or more screens of this group.
# HCMV inh: inhibitors of human cytomegalovirus | 410,000 compounds, 4.5% hits | activity change, negative = inhibition, % at 57.5 µM | HFF cells, HCMV-luciferase reporter, 72 h; stronger effect = lower value; in the data active means activity change below about -60%; inconclusive means no clear call, values can overlap the other calls; inactive means above about -39%
#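 Compounds were evaluated in HFFs infected with an HCMV luciferase reporter virus (MOI 1 PFU/cell). Luciferase in lysates collected 72 h post infection served as the replication measure.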
# RE007 growth inh: less growth of the S. pombe RE007 Vpr strain | 360,000 compounds, 0.21% hits | AID 651644 | S. pombe RE007 Vpr strain, BacTiter-Glo ATP luminescence, 24 h | Potency, µM (series often up to 92.2 µM), for inactives: at the top dose activity change, negative = less growth, most hits filed as inhibitors; active means well fitted falling curve with a large enough effect; inconclusive means small, poorly fitted or top-dose-only effect; inactive means no such curve, though single readings can be large or run the other way; further: potency means the concentration at half of the fitted maximal effect; nearly all actives have a fitted effect of over 50% in size
#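 Fission yeast strain RE007, carrying one chromosomally integrated HIV-1 vpr copy, was seeded at OD 0.01 in PMG+AL medium with 23 nL pinned compound. After 24 h at 30 °C and 99% humidity, viability was read by BacTiter-Glo luminescence.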
# Giardia FBPA inh: inhibitors of Giardia lamblia fructose-1,6-bisphosphate aldolase | A8B2U2 | purified Giardia FBPA | Potency, µM (top dose mostly 59.6 µM), for inactives: at the top dose activity, negative = inhibition, most hits filed as inhibitors | 290,000 compounds, 0.71% hits; further: potency means the concentration at half of the fitted maximal effect; nearly all actives have a fitted effect of over 55% in size
# Target sequence (A8B2U2 whole entry, looked up): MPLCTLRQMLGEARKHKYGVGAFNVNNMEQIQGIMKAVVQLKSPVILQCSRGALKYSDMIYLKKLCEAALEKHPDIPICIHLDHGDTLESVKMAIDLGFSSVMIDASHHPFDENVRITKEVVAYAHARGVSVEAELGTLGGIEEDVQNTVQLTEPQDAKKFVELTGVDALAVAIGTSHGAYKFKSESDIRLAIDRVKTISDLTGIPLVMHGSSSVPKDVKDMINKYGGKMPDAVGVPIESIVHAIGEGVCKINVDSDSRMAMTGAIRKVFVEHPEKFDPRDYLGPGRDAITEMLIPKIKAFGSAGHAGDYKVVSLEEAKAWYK
#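 40 nM FBPA preincubated 10 min at RT with compound (up to 57.5 uM final), then substrate plus GAPDH/TPI/NAD/arsenate coupling and diaphorase/resazurin added. Fluorescence read after 20 min at RT, 525/598 nm.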
# Tb PYK inh: blocks Trypanosoma brucei pyruvate kinase; TbPYK enzyme, Kinase-Glo Plus ATP luminescence, 45 min; Potency, µM (titrated, usually from 76.8 µM), without a hit: at the top dose activity, negative = inhibition, most hits filed as inhibitors; 410,000 compounds, 0.12% hits; further: potency means the concentration at half of the fitted maximal effect; nearly all actives have a fitted effect of over 50% in size
#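 Glycolytic pyruvate kinase of T. brucei was incubated with substrate, test compound and 130 uM ADP for 45 minutes at room temperature. Luminescent Kinase-Glo Plus signal was measured after 10 minutes.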
# FMDV inh: antivirals against foot and mouth disease virus. FMDV antiviral cell-based qHTS. Potency, µM (highest dose often 57.9 µM), for inactives: at the highest dose activity change, negative = inhibition, hits mostly inhibitors. AID 1159524. 410,000 compounds, 1.2% hits; calls by dose curve; tested in HEK293T cells; further: read-out not given here; potency means the concentration at half of the fitted maximal effect; nearly all actives have a fitted effect of over 45% in size
# Sm TGR block: S. mansoni TGR enzyme inhibition; Q962Y6; purified TGR, DTNB reduction, TNB absorbance 405 nm; Potency, µM (doses to about 114 µM), for inactives: top-dose activity change, negative = inhibition, most hits filed as inhibitors; 360,000 compounds, 3% hits; further: potency means the concentration at half of the fitted maximal effect; nearly all actives have a fitted effect of over 60% in size
#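 TGR 20 nM + NADPH 100 uM (dispensed conc.), cpd preinc 15 min RT; start with NADPH (500 uM addition) then DTNB (15 mM addition). Kinetic TNB absorbance, 405 nm filter. Four-parameter Hill fit across titration.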
# An asterisk follows results filed as active; ? = inconclusive; . = no result shown; [ ] = remark or other dose. Unless noted, the call rests on the fitted dose curve; in most records, active means well fitted curve in the direction sought with a large enough effect; inconclusive means small, poorly fitted or top-dose-only effect, or another doubt; inactive means no such curve, though single readings can be large; an effect the other way counts as inactive or inconclusive. On the % scale 0 is the no-effect control and ±100 the full control effect.
SMILES,HCMV inh,RE007 growth inh,Giardia FBPA inh,Tb PYK inh,FMDV inh,Sm TGR block
Cc1cccc(NC(=S)N(CCCN2CCOCC2)Cc2cn(C)c3ccccc23)c1,-89*,1%,0%,-2%,-8%,-6%
Cc1ccc2c(CC(=O)Nc3c(C(=O)c4ccc(C)c(F)c4)oc4ccccc34)coc2c1,21,.,.,-1%,-2%,-11%
CCOC(=O)c1c(S(=O)(=O)N2CCC(C(=O)Nc3ccc(C)cn3)CC2)c(C)n(C)c1C,-6,.,.,-11%,-7%,4%
Cc1ccc(S(=O)(=O)c2nc(N3CCOCC3)sc2Cl)cc1,21,4%,-15%,-20%,-3%,?
COCCNC(=O)Cc1c(C)c2c(cc(C)c3c(C(C)(C)C)coc32)oc1=O,-61*,18%,8%,-10%,?,-27%
Nc1nnc2cc(F)ccc2n1,2,-12%,.,-1%,-24%,.
C/C(CCc1ccccc1)=N\NC(=O)COc1ccccc1C,26,7%,0%,3%,-1%,6%
CCc1nc2cc(C(=O)NC3CCOC(C)(C)C3)cc(NC(=O)c3ccccc3OC)c2n1C (stereo unspecified),.,.,.,.,1%,.
Cc1ccc(-n2c(SCC(=O)N/N=C/c3c(C)nn(-c4ccccc4)c3C)nc3ccccc3c2=O)cc1,-63*,1%,3%,-22%,0%,-4%
CCc1c(C)nc2ncnn2c1N1CCC(C(=O)Nc2ccc(C)cc2)CC1,-86*,3%,12%,4%,-24%,32%
O=C(c1ccccc1)N1CCOC(O)(c2ccccc2)C1c1ccccc1 (stereo unspecified),-61*,64%,.,-58%,18%,.
Cc1cc(C(F)F)nn1CC(=O)NCc1ccco1,-3,13%,-2%,-5%,-14%,-11%
CC(=O)Nc1nonc1-c1nnc(SCC(=O)Nc2ccccc2)n1-c1ccccc1,0,.,.,0%,0%,6%
CCN(C(=O)Cn1nnc2sc3c(c2c1=O)CCC(C(C)(C)C)C3)c1cccc(C)c1 (stereo unspecified),-2,.,.,-6%,?,2%
CCC(c1nnnn1CCc1ccccc1)N(Cc1ccco1)Cc1cc2cc(C)cc(C)c2[nH]c1=O (stereo unspecified),-71*,7%,-10%,-2%,?,56µM*
CCN(CC)S(=O)(=O)c1ccc(OC)c(NC(=O)CCS(=O)(=O)Cc2ccccc2)c1,-69*,-9%,1%,-11%,-12%,-1%
O=C(Cc1ccc(NC(=O)N2CCCCc3ccccc32)cc1)Nc1ccccc1Br,13,.,.,-4%,-7%,-6%
Cc1cc(S(=O)(=O)NCC(c2ccc3c(c2)OCO3)N2CCOCC2)ccc1F (stereo unspecified),-64*,-11%,.,4%,6%,3%
CC1=C(CCN2CCN(C3CCCC3)C(CCO)C2)C(C)(C)CCC1 (stereo unspecified),-37,-12%,2%,-1%,-12%,3%
Cc1nc2sc(C(c3ccco3)N3CCN(c4ccccc4)CC3)c(O)n2n1 (stereo unspecified),-100*,-4%,-18%,-5%,-11%,?
CCCCCn1c(=O)c2c(nc3n2CCN3c2ccc(Br)cc2)n(C)c1=O,?,.,.,1%,-17%,7%
O=c1c(-c2cccs2)nc2cncnc2n1-c1ccccc1,.,.,12%,.,-6%,.
N#CC(C#N)=Cc1cc2ccccc2nc1N1CCOCC1,84,-10%,-1%,-9%,-2%,7.1µM*
COc1cc2c(cc1/C=C/[N+](=O)[O-])OCO2,-108*,14µM*,3%,-7%,14µM*,33%
Cc1ccc(CCNC(=O)C2CCN(S(=O)(=O)c3ccc4c(c3)NC(=O)C(C)S4)CC2)cc1 (stereo unspecified),?,7%,-5%,-2%,32µM*,-16%
SMILES,HCMV inh,RE007 growth inh,Giardia FBPA inh,Tb PYK inh,FMDV inh,Sm TGR block
COc1ccc2cc(CNC3CCS(=O)(=O)C3)c(-c3ccc(OC)c(OC)c3)nc2c1 (stereo unspecified),.,.,.,.,-15%,.
Cc1nc2cccnc2n1-c1cccc(C(=O)NCCc2ccc(Cl)cc2)c1,?,.,.,0%[15.4 µM],?,-2%
CCc1ccc(C(C)NC(=S)NC2CCCCC2)cc1 (stereo unspecified),.,-1%,2%,0%,-11%,-5%
COc1cccc(NC(=O)COC(=O)COc2cccc3c2OC(C)(C)C3)c1,19,-22%,.,2%,-9%,1%
CCOC(=O)Cc1csc(NC(=O)COc2ccc(OC)cc2)n1,12,-6%,3%,2%,?,0%
Cc1ccc(C)c(C(=O)Cn2ncc(Cl)c(Cl)c2=O)c1,-97*,19%,5%,2%,32µM*,50µM*
COc1cccc(Cc2nc3ccccc3nc2SCC(=O)NCc2ccc(C)cc2)c1,18,.,.,20%,-1%,1%
COc1ccc(N2CCn3c2nc2c3c(=O)n(CCCc3ccccc3)c(=O)n2C)c(OC)c1,-90*,-1%,1%,-13%,13µM*,-32%
C[C@]12c3[nH]c4ccccc4c3CCN1C(=O)C(CC(=O)NCC13CC4CC(CC(C4)C1)C3)C[C@@H]2C(=O)N1CCOCC1 (stereo partly specified),-38,5%,.,-4%,?,.
CCN(CC)C(=O)c1sc2c(c1C)c(=O)n(-c1ccccc1)c(=O)n2CC(=O)Nc1ccc(C)cc1C,5,.,.,0%,0%,7%
Cc1ccc(NC(=O)CSc2ncnc3ccccc23)cc1S(=O)(=O)N1CCCCCC1,26,-13%,0%,3%,8.9µM*,-8%
O=S(=O)(Nc1ccc(F)c(C(F)(F)F)c1)c1ccc(N2CCCCS2(=O)=O)cc1,-38,.,.,2%,11%,9%
Cc1cc(C)n(-c2ccc(C(=O)N3CCc4c(cnc(C)c4CNC(=O)c4ccccc4F)C3)cc2)n1,.,.,.,.,-11%,.
COc1ccc(NC(=O)CN2C(=O)CCc3cc(S(=O)(=O)N4CCOCC4)ccc32)c(OC)c1,3,.,.,1%,4%,0%
COc1ccc(NC(=O)Nc2cccc(OC)c2)cc1,-21,-6%,.,6%,.,.
Cc1ccc(Cl)cc1NC(=O)c1cc2ccccc2cc1O,-100*,4%,-19%,0%,?,4%
COc1ccc(C[C@H]2CN3C(=NC[C@@H]3Cc3ccccc3)N2CCNC(=O)c2ccc(C)c(Br)c2)cc1,.,4%,5%,-5%,?,11µM*
O=[N+]([O-])c1ccc(/C=N/NS(=O)(=O)c2ccc(Cl)cc2)o1,-10,?,2%,-4%,0%,13µM*
COc1cccc(N2CCN(c3ncnc4c3[nH]c3ccccc34)CC2C)c1 (stereo unspecified),-102*,.,-6%,.,.,1%
CC(C)CN(CC(C)C)C(=O)C1CCCN(S(=O)(=O)c2ccc3c(c2)oc(=O)n3C)C1 (stereo unspecified),7,.,.,2%,-36%,3%
Cc1nc(N2CCCCC2)c2sc(=S)n(C)c2n1,-13,16%,4%,-10%,-22%,4%

# High-throughput results (PubChem)
